Holding throughout (test): NCI-60 one-dose screen, 48 h (100 = growth as untreated, 0 = no growth, -100 = all killed)
One test relates to NCI-H226 lung. Conditions: 10 µM.
Another test deals with NCI-H322M lung. The note with it: 10 µM.
For a further test, the system named is HOP-62 NSCLC. The note with it: 10 µM.
For another test, the system named is NCI-H522 lung. Conditions: 10 µM unless noted.
The test system of a further test is A549/ATCC NSCLC. The note with it: 10 µM.
The test system of another test is DU-145 prostate. Conditions: 10 µM unless noted.
The next test concerns K-562 leukemia. The note with it: 10 µM.
The next test concerns MALME-3M melanoma. Conditions: 10 µM.
In the next test the test system is MDA-MB-231 breast. Conditions: 10 µM.
In the next test the test system is RXF 393 renal. Conditions: 10 µM unless noted.
The next test concerns SF-268 CNS. Conditions: 10 µM.
The next test has as its system SF-295 CNS. Conditions: 10 µM.
For the next test, the system named is SF-539 CNS. The note with it: 10 µM.
For a further test, the system named is UACC-257 melanoma. Conditions: 10 µM.
Another test concerns M14 melanoma. Conditions: 10 µM.
The next test has as its system HOP-92 NSCLC. Conditions: 10 µM.
A further test concerns 786-0 renal. Conditions: 10 µM.
The subject of the next test is COLO 205 colon. The note with it: 10 µM.
For a further test, the system named is NCI-H460 lung. The note with it: 10 µM.

Values joined by “and” are separate entries in the source; they are usually repeats but may differ in a detail not shown here. Equal values may be shown once. About 83,000 compounds went through this panel and 20% of them were active in at least one assay; those are over-represented in the sample as a whole.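 Results are percent growth after 48 hours of single-concentration exposure. 100 means growth as in untreated cells, lower positive values show inhibition; negative values down to -100 show cell death.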 Active and inactive are the calls of the source. The calls were made as follows: active = growth percent below 10; inactive = the rest.

As to `CS(=O)(=O)OC1CC(n2ccc(=O)[nH]c2=O)OC1COC(c1ccccc1)(c1ccccc1)c1ccccc1` (stereo not drawn), the growth is 104% (inactive) in the test on NCI-H226 lung; 89.1% (inactive) in the test on NCI-H322M lung; 106% (inactive) in the test with HOP-62 NSCLC; 86.1% (inactive) in the test with NCI-H522 lung; 101% (inactive) with A549/ATCC NSCLC; 99.8% (inactive) in the test with DU-145 prostate. Further, the growth in the test on K-562 leukemia was 98.5% (inactive); in the test with MALME-3M melanoma, 91.9% (inactive); with MDA-MB-231 breast it was 106% (inactive); with RXF 393 renal, 105% (inactive); with SF-268 CNS, 103% (inactive); in the test with SF-295 CNS, 110% (inactive). The growth is 105% (inactive) in the test with SF-539 CNS, 102% (inactive) in the test with UACC-257 melanoma and 88.7% (inactive) with M14 melanoma.
Turning to `Nc1c2ccccc2nc2ccccc12`, the growth with NCI-H226 lung was 2.61% (active) and 38.7% (inactive) and 40.4% (inactive); in the test with NCI-H322M lung it was 12.1% (inactive) and 36.8% (inactive) and 31.9% (inactive); with HOP-62 NSCLC, 11.3% (inactive) and 52.2% (inactive) and 47.3% (inactive); in the test with HOP-92 NSCLC, 69.1% (inactive) and 2.79% (active); in the test with NCI-H522 lung it was -49% (active) and -11.2% (active) and 30.2% (inactive); with A549/ATCC NSCLC, -5.72% (active) and 20.6% (inactive) and 28.6% (inactive). The growth with 786-0 renal was 25.5% (inactive) and 34.8% (inactive) and 50% (inactive); with COLO 205 colon it was -73.8% (active) and 7.85% (active) and 12.6% (inactive); in the test on DU-145 prostate, 16.3% (inactive) and 40.9% (inactive); in the test on K-562 leukemia, 1.31% (active) and 11.9% (inactive) and 27% (inactive); in the test with MALME-3M melanoma, 5.23% (active) and 42% (inactive) and 34% (inactive); in the test on MDA-MB-231 breast, 25.2% (inactive) and 40.1% (inactive) and 35.4% (inactive). Also, the growth with RXF 393 renal was 8.02% (active) and -6.66% (active) and 44.2% (inactive); in the test on SF-268 CNS, 24.2% (inactive) and 47.3% (inactive); with SF-295 CNS, -24.9% (active) and 25.7% (inactive) and 49.5% (inactive); in the test on SF-539 CNS, 21.7% (inactive) and 23.4% (inactive) and 29.2% (inactive); in the test on UACC-257 melanoma, -31.3% (active) and 25.4% (inactive) and 53.5% (inactive); with M14 melanoma, 7.24% (active) and 34.6% (inactive) and 42.3% (inactive).
Regarding `Cc1cc(O)c(C(C)C)cc1Cl`, the growth in the test with NCI-H226 lung is 96.7% (inactive); in the test on NCI-H322M lung it was 96.9% (inactive); in the test on HOP-62 NSCLC it was 95.7% (inactive); in the test with NCI-H460 lung it was 99.1% (inactive); with HOP-92 NSCLC, 99.9% (inactive); with NCI-H522 lung, 101% (inactive). Moreover, the growth with 786-0 renal is 101% (inactive); with COLO 205 colon it was 107% (inactive); in the test with DU-145 prostate it was 101% (inactive); in the test on K-562 leukemia, 96.8% (inactive); in the test with MALME-3M melanoma, 109% (inactive); in the test with MDA-MB-231 breast it was 104% (inactive). The growth was 120% (inactive) in the test on RXF 393 renal; 99.3% (inactive) in the test on SF-268 CNS; 100% (inactive) in the test with SF-295 CNS; 105% (inactive) in the test with SF-539 CNS; 101% (inactive) in the test on M14 melanoma.
In the case of `COC1OCC(O)C(O)C1O` (stereo not drawn), the growth with NCI-H226 lung is 108% (inactive); in the test with NCI-H322M lung, 99.8% (inactive); in the test with HOP-62 NSCLC, 102% (inactive); with HOP-92 NSCLC, 103% (inactive); in the test on NCI-H522 lung it was 97.5% (inactive); with A549/ATCC NSCLC it was 101% (inactive). The growth in the test on 786-0 renal was 101% (inactive); with COLO 205 colon it was 107% (inactive); in the test on DU-145 prostate it was 105% (inactive); in the test with K-562 leukemia it was 104% (inactive); in the test with MALME-3M melanoma it was 103% (inactive); in the test on MDA-MB-231 breast, 110% (inactive). Also, the growth is 106% (inactive) in the test with RXF 393 renal; 98.4% (inactive) with SF-268 CNS; 105% (inactive) with SF-295 CNS; 107% (inactive) in the test with SF-539 CNS; 101% (inactive) in the test with M14 melanoma.
Take `CSC1SCC2C(=O)N(C)C(C(C)C)C(=O)OCC(NC(=O)c3cnc4ccccc4n3)C(=O)NC(C)C(=O)N(C)C1C(=O)N(C)C(C(C)C)C(=O)OCC(NC(=O)c1cnc3ccccc3n1)C(=O)NC(C)C(=O)N2C` (stereo not drawn): the growth in the test with NCI-H226 lung is -5.57% (active); with NCI-H322M lung it was 9.51% (active); in the test with HOP-62 NSCLC, -12.4% (active); in the test with HOP-92 NSCLC it was -20.3% (active); with NCI-H522 lung, -16.1% (active); with A549/ATCC NSCLC, -15.2% (active). In addition, the growth with 786-0 renal was -10.6% (active); in the test with COLO 205 colon, -45.3% (active); with DU-145 prostate, -19.5% (active); with K-562 leukemia, -61.8% (active); with MALME-3M melanoma it was -23.1% (active); in the test with MDA-MB-231 breast, -8.05% (active). For the same molecule, the growth is -0.0463% (active) in the test with RXF 393 renal; -2.43% (active) with SF-268 CNS; -22.3% (active) in the test on SF-295 CNS; -52.9% (active) in the test on SF-539 CNS; -13.6% (active) in the test on UACC-257 melanoma.
For the molecule `NC(=O)SCC(=O)NNc1ccccc1`, the growth is 93.1% (inactive) in the test with NCI-H226 lung; 94.8% (inactive) in the test on NCI-H322M lung; 93.8% (inactive) in the test with HOP-62 NSCLC; 92.2% (inactive) with HOP-92 NSCLC; 85.2% (inactive) in the test with NCI-H522 lung; 85.3% (inactive) in the test on A549/ATCC NSCLC. In addition, the growth in the test on 786-0 renal was 108% (inactive); with COLO 205 colon, 100% (inactive); with DU-145 prostate, 99.6% (inactive); in the test on K-562 leukemia it was 101% (inactive); with MDA-MB-231 breast it was 89.2% (inactive); in the test with RXF 393 renal it was 112% (inactive). Further, the growth is 92.8% (inactive) in the test with SF-268 CNS; 94.6% (inactive) in the test on SF-295 CNS; 103% (inactive) in the test on SF-539 CNS; 91.6% (inactive) in the test with UACC-257 melanoma; 102% (inactive) in the test with M14 melanoma.
Turning to `CN1CCN(CCCN2c3ccccc3Sc3ccc(C(F)(F)F)cc32)CC1`, the growth with NCI-H226 lung was 101% (inactive); with NCI-H322M lung it was 69.7% (inactive); with HOP-62 NSCLC, 61.8% (inactive); with NCI-H460 lung, 33.6% (inactive); with NCI-H522 lung it was 73% (inactive); with A549/ATCC NSCLC, 59.4% (inactive). Further, the growth with 786-0 renal was 37.2% (inactive); in the test on COLO 205 colon, -79% (active); in the test with DU-145 prostate it was 70.4% (inactive); in the test with K-562 leukemia, -11.9% (active); with MALME-3M melanoma, -10.5% (active); with MDA-MB-231 breast, 52.7% (inactive). Moreover, the growth in the test with RXF 393 renal was 37% (inactive); in the test with SF-268 CNS, 63.5% (inactive); with SF-295 CNS, 42.9% (inactive); in the test with UACC-257 melanoma, -59.5% (active); with M14 melanoma, -74% (active).

The values are drawn from PubChem BioAssay (NCI).
